Source: PubChem BioAssay
For some assays here: Potency and affinity values are given separately. The source made the active and inactive calls. Unless noted, the limit is not given here; nearly all actives have IC50 up to about 0.91 µM.

biological target: Protein kinase 7 (PK7), Plasmodium falciparum 3D7 (PF3D7_0213400) (UniProt Q7YTF7); test: inhibition of Plasmodium PK7 catalytic activity – biochemical, TCAMS antimalarial set, Kinase-Glo luminescence (AID 1159587; call rule not given here); conditions: recombinant PfPK7, Kinase-Glo ATP depletion luminescence
Sequence (Q7YTF7 1-343): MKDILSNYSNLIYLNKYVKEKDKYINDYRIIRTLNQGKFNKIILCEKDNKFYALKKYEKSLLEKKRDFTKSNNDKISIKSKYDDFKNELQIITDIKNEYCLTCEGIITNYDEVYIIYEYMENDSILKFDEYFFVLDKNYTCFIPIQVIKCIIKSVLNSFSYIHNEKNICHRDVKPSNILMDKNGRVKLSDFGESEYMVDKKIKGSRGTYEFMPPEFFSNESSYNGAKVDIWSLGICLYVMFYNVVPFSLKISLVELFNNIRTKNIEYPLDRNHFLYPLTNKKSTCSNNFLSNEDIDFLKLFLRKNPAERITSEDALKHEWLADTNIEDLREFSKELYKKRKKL

outcome, inactive:
COc1cc(OC)c2c(c1Cl)O[C@]1(C2=O)C(=O)C(Cc2ccccc2)(Cc2ccccc2)C(=O)C[C@H]1C
CCC(CN1C(=O)C(c2ccccc2)(c2ccccc2)N=C1N)c1ccccc1 (stereo not given)
Cc1cc(N[C@@H](Cc2ccccc2)C(=O)NCc2cccc(F)c2)nc(Nc2ccccc2)n1
Fc1ccc2c(NN=Cc3ccccc3)ccnc2c1
CC(C)CCNC(=O)C1Cc2c([nH]c3cc(Br)ccc23)C2(CCN(CCc3ccccc3)CC2)N1 (stereo not given)
Cc1cccnc1CNc1nccc2c(C)c(C)[nH]c12
CC(C)(C)c1ccc(CN2CCC(NC(=O)c3ccc(-c4cccc(Cl)c4)s3)CC2)cc1
O=C(/C=C/c1ccc(Cl)c(Cl)c1)N1CCC(CNCc2cccc3cc[nH]c23)CC1
Cc1cccc2[nH]c(-c3cccc(-c4ccc(NC(=O)c5cccc(C(N)=O)c5)cc4)c3)nc12
CCN1CCN(CCCNc2ccnc3cc(Cl)ccc23)CC1
Cc1cc(-c2cccc(CNC3CCN(C)CC3)c2)ccc1S(=O)(=O)NC1CCC1
CCOc1c(CNCCCNc2cc(=O)c3ccccc3[nH]2)cc(Br)cc1OC
CCCCCCCCCc1c(C)[nH]c2ccccc2c1=O
COc1ccc2nccc([C@@H](O)CN3CCC(NCc4cn5cc(F)ccc5n4)CC3)c2c1
CCCN1CCN(Cc2ccc(C(=O)Nc3ccc(Cl)cc3)cc2)CC1
Cc1ccc(NC(=O)Nc2ccc(Cn3ncc(N4CCCNCC4)c(Cl)c3=O)cc2)cc1
COc1ccc(-c2nc(NC(=O)CSc3ccc([N+](=O)[O-])cc3)sc2C)cc1
CC(=O)N(Cc1nc(-c2cc(Cl)c(Cl)s2)cs1)c1c(C)cccc1C
COc1cc(CNc2ccc(N3CCCC3)cc2)cc(Cl)c1OC
CC(C)(C)C(Cn1ccnc1)NCc1cn[nH]c1-c1ccc(-c2ccccc2)cc1 (stereo not given)
CCCCCN1CCCC(CNS(=O)(=O)c2ccc(C(=O)Nc3ccc(C(F)(F)F)cc3)cc2)C1 (stereo not given)
Oc1ccc2[nH]c(-c3ccc(OC(F)(F)F)cc3)nc2c1CNC1CCCC1
COc1ccc2nccc([C@@H](O)CN3CCC(NCc4cc5cc(Cl)ccc5[nH]4)CC3)c2c1
COC[C@H]1CCCN1Cc1ccc(-c2ccc(-c3nc4ccccc4[nH]3)s2)cc1
CN(C)c1ccc(-c2csc(C(=O)NC3CCN(Cc4ccc(C(C)(C)C)cc4)C3)c2)cc1 (stereo not given)
Cc1[nH]c(C)c(-c2ccc(-c3ccc(OC(F)(F)F)cc3)nc2)c(=O)c1Cl
COc1ccc(CN2CCCN(Cc3cccc(C(=O)Nc4ccc(C)c(F)c4)c3)CC2)cc1
Cc1cc(N[C@@H](CC(C)C)C(=O)NCCOc2ccccc2)nc(NCC2CCCCC2)n1
COc1cc(OC)cc(C(=O)Nc2nc(-c3ccccn3)cs2)c1
CN(C)c1ccc(-c2ccc(C(=O)NC3CCN(Cc4cccc(C(F)(F)F)c4)CC3)s2)cc1
COc1ccc(OCC(=O)Nc2nc(-c3ccc(OC)cc3)c(C)s2)cc1
Cc1cc(N[C@@H](Cc2ccccc2)C(=O)Nc2ccccc2)nc(NCCc2ccccn2)n1
CCN(CCCN1CCCCC1)c1cc(C)nc(Nc2ccc(Br)cc2F)n1
CN=C(NC)c1cccc(NC(=O)C=Cc2ccc(C=CC(=O)Nc3cccc(C(=NC)NC)c3)cc2)c1
CC(=O)NC1=NC(C)(C)N(OCCCOc2ccc(Cl)c(Cl)c2)C(NC(C)=O)=N1
CC1c2cccc(O)c2CCN1CCc1ccc(Cl)c(Cl)c1 (stereo not given)
CC1CCCN(C(=O)c2cc(-c3ccccn3)nc3c(Cl)cccc23)C1 (stereo not given)
CCc1cn2c3c(cc(C(=O)N[C@@H](Cc4ccccc4)[C@H](O)CNC4CCCCC4)cc13)N(CC)S(=O)(=O)CC2
COc1ccc2ncc(Cl)c(CCN3CC[C@@H](CNCc4cc5c(cn4)OCS5)C3)c2n1
COc1ccc2nccc(N3CCC(CCNCc4cc5c(cn4)OCCO5)CC3)c2c1

biological target: Calcium-dependent protein kinase 4 (Plasmodium falciparum (isolate 3D7)) (UniProt Q8IBS5); test: PfCDPK4 kinase inhibitors, biochemical, TCAMS library (AID 1159588); conditions: recombinant PfCDPK4, Kinase-Glo ATP depletion luminescence
Sequence (Q8IBS5 whole entry, looked up): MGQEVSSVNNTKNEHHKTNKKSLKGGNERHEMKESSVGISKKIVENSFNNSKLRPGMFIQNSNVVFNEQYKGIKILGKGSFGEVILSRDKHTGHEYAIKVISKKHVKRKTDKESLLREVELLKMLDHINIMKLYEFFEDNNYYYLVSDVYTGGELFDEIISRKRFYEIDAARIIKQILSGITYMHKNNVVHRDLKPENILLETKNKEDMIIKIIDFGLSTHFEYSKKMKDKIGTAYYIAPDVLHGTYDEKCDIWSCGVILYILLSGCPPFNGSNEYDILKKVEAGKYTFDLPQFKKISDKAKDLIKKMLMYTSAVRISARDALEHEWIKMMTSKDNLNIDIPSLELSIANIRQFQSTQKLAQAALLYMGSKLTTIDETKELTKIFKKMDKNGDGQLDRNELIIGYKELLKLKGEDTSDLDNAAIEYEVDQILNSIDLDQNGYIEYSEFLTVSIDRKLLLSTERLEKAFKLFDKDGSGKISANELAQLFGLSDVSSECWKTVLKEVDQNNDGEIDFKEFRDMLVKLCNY

outcome, inactive:
COc1cc(OC)c2c(c1Cl)O[C@]1(C2=O)C(=O)C(Cc2ccccc2)(Cc2ccccc2)C(=O)C[C@H]1C
CCC(CN1C(=O)C(c2ccccc2)(c2ccccc2)N=C1N)c1ccccc1 (stereo not given)
Cc1cc(N[C@@H](Cc2ccccc2)C(=O)NCc2cccc(F)c2)nc(Nc2ccccc2)n1
Fc1ccc2c(NN=Cc3ccccc3)ccnc2c1
CC(C)CCNC(=O)C1Cc2c([nH]c3cc(Br)ccc23)C2(CCN(CCc3ccccc3)CC2)N1 (stereo not given)
Cc1cccnc1CNc1nccc2c(C)c(C)[nH]c12
CC(C)(C)c1ccc(CN2CCC(NC(=O)c3ccc(-c4cccc(Cl)c4)s3)CC2)cc1
O=C(/C=C/c1ccc(Cl)c(Cl)c1)N1CCC(CNCc2cccc3cc[nH]c23)CC1
Cc1cccc2[nH]c(-c3cccc(-c4ccc(NC(=O)c5cccc(C(N)=O)c5)cc4)c3)nc12
CCN1CCN(CCCNc2ccnc3cc(Cl)ccc23)CC1
Cc1cc(-c2cccc(CNC3CCN(C)CC3)c2)ccc1S(=O)(=O)NC1CCC1
CCOc1c(CNCCCNc2cc(=O)c3ccccc3[nH]2)cc(Br)cc1OC
CCCCCCCCCc1c(C)[nH]c2ccccc2c1=O
COc1ccc2nccc([C@@H](O)CN3CCC(NCc4cn5cc(F)ccc5n4)CC3)c2c1
CCCN1CCN(Cc2ccc(C(=O)Nc3ccc(Cl)cc3)cc2)CC1
Cc1ccc(NC(=O)Nc2ccc(Cn3ncc(N4CCCNCC4)c(Cl)c3=O)cc2)cc1
COc1ccc(-c2nc(NC(=O)CSc3ccc([N+](=O)[O-])cc3)sc2C)cc1
CC(=O)N(Cc1nc(-c2cc(Cl)c(Cl)s2)cs1)c1c(C)cccc1C
COc1cc(CNc2ccc(N3CCCC3)cc2)cc(Cl)c1OC
CC(C)(C)C(Cn1ccnc1)NCc1cn[nH]c1-c1ccc(-c2ccccc2)cc1 (stereo not given)
CCCCCN1CCCC(CNS(=O)(=O)c2ccc(C(=O)Nc3ccc(C(F)(F)F)cc3)cc2)C1 (stereo not given)
Oc1ccc2[nH]c(-c3ccc(OC(F)(F)F)cc3)nc2c1CNC1CCCC1
COc1ccc2nccc([C@@H](O)CN3CCC(NCc4cc5cc(Cl)ccc5[nH]4)CC3)c2c1
COC[C@H]1CCCN1Cc1ccc(-c2ccc(-c3nc4ccccc4[nH]3)s2)cc1
CN(C)c1ccc(-c2csc(C(=O)NC3CCN(Cc4ccc(C(C)(C)C)cc4)C3)c2)cc1 (stereo not given)
Cc1[nH]c(C)c(-c2ccc(-c3ccc(OC(F)(F)F)cc3)nc2)c(=O)c1Cl
COc1ccc(CN2CCCN(Cc3cccc(C(=O)Nc4ccc(C)c(F)c4)c3)CC2)cc1
Cc1cc(N[C@@H](CC(C)C)C(=O)NCCOc2ccccc2)nc(NCC2CCCCC2)n1
COc1cc(OC)cc(C(=O)Nc2nc(-c3ccccn3)cs2)c1
CN(C)c1ccc(-c2ccc(C(=O)NC3CCN(Cc4cccc(C(F)(F)F)c4)CC3)s2)cc1
COc1ccc(OCC(=O)Nc2nc(-c3ccc(OC)cc3)c(C)s2)cc1
Cc1cc(N[C@@H](Cc2ccccc2)C(=O)Nc2ccccc2)nc(NCCc2ccccn2)n1
CCN(CCCN1CCCCC1)c1cc(C)nc(Nc2ccc(Br)cc2F)n1
CN=C(NC)c1cccc(NC(=O)C=Cc2ccc(C=CC(=O)Nc3cccc(C(=NC)NC)c3)cc2)c1
CC(=O)NC1=NC(C)(C)N(OCCCOc2ccc(Cl)c(Cl)c2)C(NC(C)=O)=N1
CC1c2cccc(O)c2CCN1CCc1ccc(Cl)c(Cl)c1 (stereo not given)
CC1CCCN(C(=O)c2cc(-c3ccccn3)nc3c(Cl)cccc23)C1 (stereo not given)
CCc1cn2c3c(cc(C(=O)N[C@@H](Cc4ccccc4)[C@H](O)CNC4CCCCC4)cc13)N(CC)S(=O)(=O)CC2
COc1ccc2ncc(Cl)c(CCN3CC[C@@H](CNCc4cc5c(cn4)OCS5)C3)c2n1
COc1ccc2nccc(N3CCC(CCNCc4cc5c(cn4)OCCO5)CC3)c2c1
